This passage reports outcome and AC50 results from PubChem BioAssay (EPA / NIEHS).

Assay [1] in a line: ATG_CRE_CIS: Attagene CIS-FACTORIAL HepG2 Assay for human cAMP Responsive Element (CRE) binding protein 3 (AID 2282926). As to conditions: HepG2 CRE cis-reporter, Attagene multiplexed mRNA; actives raise or lower the signal. In short, it runs like this:
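Human liver HepG2, transient MRTU transfection, 24 h compound exposure. Total RNA → oligo(dT) RT → PCR → 6-FAM primer extension → HpaI cut → CE. Activity called both directions vs DMSO.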

Assay [2] deals with CCAAT/enhancer-binding protein beta (Homo sapiens) (UniProt P17676). Description: ATG_C_EBP_CIS: Attagene CIS-FACTORIAL HepG2 Assay for human CCAAT/Enhancer Binding Protein (C/EBP) beta (AID 2282927). The note with it: HepG2 Attagene cis-factorial transcription factor reporter; actives raise or lower the signal. In short, it runs like this:
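Transiently transfected HepG2 (MRTU library, endogenous TF-driven promoters); 24 h dosing; total RNA → oligo(dT) RT → PCR → 6-FAM primer extension → HpaI digest → CE; fit bidirectionally vs DMSO.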

The nature of assay [3]: ATG_CMV_CIS: Attagene CIS-FACTORIAL HepG2 Assay for human CMV (Internal Marker) (AID 2282928).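 Also: endpoint acts as a background internal control marker rather than a target.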 The note with it: HepG2 CMV promoter reporter, transcription factor profiling; actives raise or lower the signal. In short, it runs like this: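 CMV internal-marker background readout in transiently transfected HepG2 cells bearing cis-regulated reporter units. Reporter mRNA is measured 24 h after dosing by RT-PCR and capillary electrophoresis, with bidirectional fitting against DMSO.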

Assay [4] in a line: ATG_DR4_LXR_CIS: Attagene CIS-FACTORIAL HepG2 Assay for human Liver X Receptor (LXR), DR4 submotif (AID 2282929). As to conditions: HepG2 Attagene DR4 cis-reporter, mRNA transcription; actives raise or lower the signal. Put shortly: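 HepG2 cells transiently transfected with cis-promoter-driven multiplexed reporter units (DR4 element) were dosed for 24 h. Reporter mRNA was quantified by RT-PCR, fluorescent primer extension, HpaI digestion and capillary electrophoresis; bidirectional fitting versus DMSO baseline.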

A short description of assay [5]: ATG_AP_1_CIS: Attagene CIS-FACTORIAL HepG2 Assay for human Activator Protein 1 (AP-1) (AID 2282931). The note with it: HepG2 Attagene cis-factorial AP-1 reporter mRNA; actives raise or lower the signal. Put shortly: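 HepG2 cells transiently transfected with cis-element-driven multiplex reporter units; 24 h compound exposure. Reporter mRNA quantified by RT-PCR, FAM-labelled fragments resolved by capillary electrophoresis; bidirectional fit versus DMSO baseline.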

The nature of assay [6]: ATG_AP_2_CIS: Attagene CIS-FACTORIAL HepG2 Assay for human Activator Protein 2 (AP-2) (AID 2282932). The note with it: HepG2 AP-2 cis-reporter, Attagene transcription factor profiling; actives raise or lower the signal. Put shortly:
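Multiplexed mRNA reporter assay in HepG2: cis-regulated units report endogenous factor activity after 24 h treatment. Fluorescence from capillary electrophoresis of RT-PCR products gives the signal, with DMSO as baseline.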

Assay [7] is described as follows: ATG_BRE_CIS: Attagene CIS-FACTORIAL HepG2 Assay for human Bone Morphogenetic Protein (BMP) Response Element (BRE) (AID 2282933). As to conditions: HepG2 BMP response element reporter, Attagene transcription factor profiling; actives raise or lower the signal. Put shortly: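 After a 24 h chemical treatment, transiently transfected HepG2 cells were lysed for RNA; reporter transcripts were quantified by fluorescent RT-PCR and capillary electrophoresis, normalised to DMSO.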

For assay [8], the target named is Transcription factor E2F1 (Homo sapiens) (UniProt Q01094). Description: ATG_E2F_CIS: Attagene CIS-FACTORIAL HepG2 Assay for human E2F Transcription Factor 1 (AID 2282935). As to conditions: HepG2 Attagene cis-reporter, E2F reporter RNA transcripts; actives raise or lower the signal. Put shortly:
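Measures reporter transcript levels via RT-PCR with capillary electrophoresis detection in HepG2 cells harboring cis-regulated reporter units; 24 h post-dose; bidirectional curve fitting with DMSO as baseline.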

Assay [9] is described as follows: ATG_E_Box_CIS: Attagene CIS-FACTORIAL HepG2 Assay for human Enhancer Box (E-box) (AID 2282936). The note with it: HepG2 E-box cis-reporter transcription, actives raise or lower the signal. Put shortly: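 First, HepG2 cells receive multiple cis-regulated reporter constructs by transient transfection. Next, chemicals are applied for 24 h. Finally, reporter mRNA is quantified via RT-PCR and capillary electrophoresis, with DMSO as baseline.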

The nature of assay [10]: ATG_M_61_CIS: Attagene CIS-FACTORIAL HepG2 Assay for M61 Transcription Factor (Internal Marker) (AID 2282937). The note with it: HepG2 Attagene CIS-FACTORIAL M61 internal marker reporter; actives raise or lower the signal. Put shortly:
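HepG2 cells transiently transfected with cis-element-driven multiple reporter transcription units, dosed for 24 h. Reporter mRNA measured by RT-PCR, 6-FAM primer-extension labelling, HpaI digestion and capillary electrophoresis; bidirectional fit versus DMSO baseline.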

A short description of assay [11]: ATG_EGR_CIS: Attagene CIS-FACTORIAL HepG2 Assay for human Early Growth Response 1 (EGR1) (AID 2282938). The note with it: HepG2 Attagene CIS-FACTORIAL EGR reporter mRNA; actives raise or lower the signal. In short, it runs like this: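 HepG2 cells transiently transfected with cis-promoter-driven multiplexed reporter transcription units; reporter mRNA measured 24 h after compound dosing by RT-PCR, 6-FAM primer extension, HpaI digestion and capillary electrophoresis. Bidirectional fit versus DMSO baseline.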

Assay [12] can be described thus: ATG_Ets_CIS: Attagene CIS-FACTORIAL HepG2 Assay for human Erythroblast Transformation Specific (ETS) (AID 2282941). As to conditions: HepG2 ETS cis-reporter transcription, actives raise or lower the signal. Put shortly: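 HepG2 cells transfected with multiple cis-regulated reporter units measuring endogenous ETS-driven transcription, 24 h after dosing. Reporter mRNA quantified by RT-PCR with capillary electrophoresis; bidirectional fit relative to DMSO.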

Assay [13] can be described thus: ATG_FoxO_CIS: Attagene CIS-FACTORIAL HepG2 Assay for human Forkhead box O (FoxO) (AID 2282943). The note with it: HepG2 Attagene cis-reporter, FoxO element, mRNA; actives raise or lower the signal. In short, it runs like this:
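Read-out: fluorescence of 6-FAM-labelled reporter cDNA fragments resolved by capillary electrophoresis. Transiently transfected HepG2 cells were dosed for 24 h; activity fitted in both directions relative to DMSO controls.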

Assay [14] in a line: ATG_GATA_CIS: Attagene CIS-FACTORIAL HepG2 Assay for human GATA Binding Protein (AID 2282944). As to conditions: HepG2 GATA cis-element reporter, Attagene multiplex mRNA; actives raise or lower the signal. Put shortly:
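Measures endogenous transcription factor-driven reporter mRNA in HepG2 cells transiently carrying cis-regulated constructs. 24 h dosing; RNA via oligo(dT) reverse transcription, PCR, HpaI digestion, capillary electrophoresis; fitted relative to DMSO.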

Assay [15] can be described thus: ATG_GLI_CIS: Attagene CIS-FACTORIAL HepG2 Assay for human Zinc Finger Protein GLI1 (AID 2282945). As to conditions: HepG2, Attagene cis-factorial reporter mRNA, GLI element; actives raise or lower the signal. In short, it runs like this:
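Transiently transfected HepG2 cells report endogenous transcription factor activity via cis-element-driven reporter units. After 24 h compound exposure, reporter mRNA was measured by RT-PCR with capillary electrophoresis; bidirectional fitting against DMSO baseline.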

Assay [16] can be described thus: ATG_ISRE_CIS: Attagene CIS-FACTORIAL HepG2 Assay for human Interferon Regulatory Factor 1 (IRF1) binding to an Interferon-Stimulated Response Element (ISRE) (AID 2282948). The note with it: HepG2 ISRE cis-reporter (Attagene), mRNA transcription readout; actives raise or lower the signal. In short, it runs like this: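 Transiently transfected HepG2 cells carrying cis-element reporter units, dosed 24 hours. Reporter mRNA quantified by RT-PCR, fluorescent primer extension, HpaI digestion and capillary electrophoresis. Bidirectional fitting relative to DMSO.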

Assay [17] in a line: ATG_M_32_CIS: Attagene CIS-FACTORIAL HepG2 Assay for M32 Transcription Factor (Internal Marker) (AID 2282949).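 Also: background control marker of the multiplexed CIS panel rather than a real target.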 The note with it: HepG2 Attagene cis-factorial M32 reporter, mRNA; actives raise or lower the signal. In short, it runs like this: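 Following 24 h chemical exposure of HepG2 cells transiently expressing cis-promoter reporter constructs, reporter transcript levels were determined by RT-PCR with fluorescent labelling and capillary electrophoresis, then fitted bidirectionally against DMSO.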

A short description of assay [18]: ATG_M_06_CIS: Attagene CIS-FACTORIAL HepG2 Assay for M06 Transcription Factor (Internal Marker) (AID 2282950). As to conditions: HepG2 Attagene CIS-FACTORIAL M06 internal marker reporter; actives raise or lower the signal. Put shortly: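 One of many multiplexed endpoints: HepG2 reporter mRNA after 24 h dosing, detected by RT-PCR and capillary electrophoresis fluorescence; gain or loss of signal analysed against DMSO.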

Assay [19] addresses Paired box protein Pax-6 (Homo sapiens) (UniProt P26367). Description: ATG_Pax6_CIS: Attagene CIS-FACTORIAL HepG2 Assay for human Paired Box 6 (PAX6) (AID 2282956). The note with it: HepG2 CIS-FACTORIAL PAX6 reporter transcription, RNA readout; actives raise or lower the signal. Put shortly: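 HepG2 cells transiently transfected with cis-promoter-driven multiplexed reporter units sensing endogenous transcription factor activity; 24 h chemical exposure. Reporter mRNA quantified by RT-PCR, 6-FAM labelling, HpaI digestion and capillary electrophoresis; bidirectional fit versus DMSO baseline.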

A short description of assay [20]: ATG_PXRE_CIS: Attagene CIS-FACTORIAL HepG2 Assay for human Pregnane X Receptor Element (PXRE) (AID 2282957). As to conditions: HepG2 Attagene CIS-FACTORIAL PXRE reporter, mRNA; actives raise or lower the signal. Put shortly: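 Transfect HepG2 with MRTUs (cis promoter elements); dose chemical, incubate 24 h; isolate RNA, RT with oligo(dT), PCR, 6-FAM label, HpaI cut, CE. Gain/loss fit vs DMSO.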

The source made the active and inactive calls. The calls were made as follows: active = hit-call score of the fitted dose curve at least 0.9, where 1 is the maximum; inactive = score below 0.9.

Paired box protein Pax-6 (Homo sapiens), sequence (P26367 whole entry, looked up): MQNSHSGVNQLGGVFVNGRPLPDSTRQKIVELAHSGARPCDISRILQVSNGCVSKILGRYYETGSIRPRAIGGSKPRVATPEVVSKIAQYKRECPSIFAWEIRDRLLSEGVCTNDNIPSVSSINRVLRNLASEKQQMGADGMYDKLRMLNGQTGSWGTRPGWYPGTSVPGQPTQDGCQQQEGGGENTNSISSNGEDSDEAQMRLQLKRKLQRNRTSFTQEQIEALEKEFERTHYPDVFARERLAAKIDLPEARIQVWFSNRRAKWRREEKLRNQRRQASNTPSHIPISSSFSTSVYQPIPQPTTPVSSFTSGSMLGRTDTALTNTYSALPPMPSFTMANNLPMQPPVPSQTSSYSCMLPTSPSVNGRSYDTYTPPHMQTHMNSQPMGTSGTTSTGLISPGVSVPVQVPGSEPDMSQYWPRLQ
CCAAT/enhancer-binding protein beta (Homo sapiens), sequence (P17676 whole entry, looked up): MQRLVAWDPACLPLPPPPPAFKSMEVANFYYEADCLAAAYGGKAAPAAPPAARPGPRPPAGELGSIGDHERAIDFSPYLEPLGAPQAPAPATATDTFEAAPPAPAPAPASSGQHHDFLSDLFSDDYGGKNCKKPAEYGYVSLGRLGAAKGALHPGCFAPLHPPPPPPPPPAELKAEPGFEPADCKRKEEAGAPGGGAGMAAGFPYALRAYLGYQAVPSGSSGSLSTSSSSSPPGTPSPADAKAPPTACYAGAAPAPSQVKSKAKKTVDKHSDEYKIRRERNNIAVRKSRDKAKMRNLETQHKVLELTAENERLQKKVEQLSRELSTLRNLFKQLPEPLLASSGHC
Transcription factor E2F1 (Homo sapiens), sequence (Q01094 whole entry, looked up): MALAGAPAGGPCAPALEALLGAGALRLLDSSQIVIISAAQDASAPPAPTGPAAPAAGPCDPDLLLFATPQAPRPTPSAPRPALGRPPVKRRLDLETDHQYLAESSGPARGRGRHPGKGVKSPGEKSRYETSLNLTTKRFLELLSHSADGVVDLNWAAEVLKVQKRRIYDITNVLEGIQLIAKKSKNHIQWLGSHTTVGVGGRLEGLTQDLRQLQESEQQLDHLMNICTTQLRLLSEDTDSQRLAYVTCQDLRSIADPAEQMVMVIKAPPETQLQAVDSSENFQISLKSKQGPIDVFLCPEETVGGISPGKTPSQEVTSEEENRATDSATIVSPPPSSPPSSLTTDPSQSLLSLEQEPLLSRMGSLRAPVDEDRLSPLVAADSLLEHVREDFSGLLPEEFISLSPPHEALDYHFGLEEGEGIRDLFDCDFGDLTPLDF

With `CC(=O)CCc1ccccc1`, the call in [1], in [2], in assay [3], in assay [4], in assay [5] and in assay [6] was inactive. Further, the compound was called inactive in assay [7], in assay [8], in assay [9], in assay [10], in assay [11] and in assay [12]. For the same compound, the result in assay [13], in [14], in [15], in assay [16], in assay [17] and in assay [18] was inactive. The compound was classed as inactive in assay [19] and in assay [20].

In the case of `CCC(C)(CCC(C)C)C(=O)O` (stereo not given), the compound was classed as inactive in assay [1], in [2], in assay [3], in [4], in assay [5] and in [6]. For the same compound, the result in [7], in assay [8], in [9], in assay [10], in assay [11] and in assay [12] was inactive. For the same compound, the outcome in assay [13], in [14], in assay [15], in assay [16], in [17] and in assay [18] was inactive. The compound was called inactive in assay [19] and in assay [20].

Turning to `NC(=O)c1ccc([N+](=O)[O-])cc1Cl`, the compound was called inactive in [1], in assay [2], in [3], in assay [4], in [5] and in assay [6]. Further, the compound was classed as inactive in assay [7], in assay [8], in assay [9], in [10], in assay [11] and in assay [12]. Besides, the compound was called inactive in assay [13], in [14], in [15], in assay [16], in [17] and in assay [18]. Further, the call in assay [19] and in assay [20] was inactive.

With `CC(=O)Nc1c(I)c(NC(C)=O)c(I)c(C(=O)O)c1I`, the outcome in assay [1], in assay [2], in assay [3], in assay [4], in assay [5] and in assay [6] was inactive. The compound was classed as inactive in assay [7], in assay [8], in assay [9], in assay [10], in assay [11] and in assay [12]. For the same compound, the outcome in assay [13], in [14], in [15], in assay [16], in assay [17] and in assay [18] was inactive. Moreover, the outcome in [19] and in assay [20] was inactive.

Turning to `O=C(Oc1ccccc1)c1ccccc1`, the compound was called inactive in [1], in assay [2], in assay [3], in assay [4], in assay [5] and in [6]. Further, the compound was classed as inactive in assay [7], in assay [8], in assay [9], in [10], in [11] and in [12]. Also, the outcome in assay [13], in assay [14], in assay [15], in assay [16], in assay [17] and in [18] was inactive. For the same compound, the result in assay [19] and in assay [20] was inactive.

For `COC(=O)CCSCCC(=O)OC`, the compound was called inactive in assay [1], in assay [2], in [3], in assay [4], in assay [5] and in assay [6]. The compound was classed as inactive in assay [7], in [8], in [9], in assay [10], in assay [11] and in assay [12]. The call in assay [13], in assay [14], in assay [15], in assay [16], in assay [17] and in assay [18] was inactive. For the same compound, the compound was called inactive in [19] and in assay [20].

The AC50 is the concentration giving half of the maximal activity seen. As to `Sc1nc2ccccc2s1`, the compound was classed as inactive in assay [1], in assay [2], in [3], in [4], in [5] and in [6]. In addition, the call in assay [7], in assay [8], in assay [9], in assay [10], in assay [11] and in [12] was inactive. Besides, the compound was classed as inactive in assay [13], in [14], in assay [15], in assay [16], in assay [17] and in [18]. Moreover, the call in [19] was inactive. Further, the AC50 in assay [20] is 80.6 µM (active).
